Results published in PubChem BioAssay AID743342 (Broad Institute, 2014).
Potency and affinity values are given separately. Active and inactive are the calls of the source.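 Rule for the calls: active = every replicate test run was called active, each showing a signal decrease within twice the top valid dose; inconclusive = replicate test runs disagree on the call; inactive = every test run inactive, including signal moving upward.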

What follows are compounds tested on Drosophila bursicon receptor LGR2 (rickets) (assay: inhibition of bursicon-driven LGR2 cAMP signaling – cell-based, HEK293, CRE-luciferase reporter, cherry pick, dose response (AID 743342)). Details: bursicon antagonist, 4 h; series mostly up to 35 µM; activity change, negative = inhibition: at the top concentration.

Activity change, negative = inhibition, inactive:
C[C@H](CO)N1C[C@H](C)[C@H](CN(C)C(=O)Cc2ccccc2)OCCCC[C@H](C)Oc2ccc(NC(=O)Nc3ccc(C(F)(F)F)cc3)cc2C1=O -29.2%, C[C@@H]1CN([C@@H](C)CO)C(=O)c2cc(NS(C)(=O)=O)ccc2O[C@@H](C)CCCCO[C@@H]1CN(C)Cc1ccc(C(F)(F)F)cc1 -20%, Cc1noc(C)c1S(=O)(=O)Nc1ccc2c(c1)C(=O)N([C@H](C)CO)C[C@H](C)[C@H](CN(C)C(=O)Nc1ccc(F)cc1)OCCCC[C@@H](C)O2 -2.2%, C[C@@H]1CCCCO[C@H](CN(C)CC2CCCCC2)[C@H](C)CN([C@H](C)CO)C(=O)c2cc(NS(=O)(=O)c3ccccc3)ccc2O1 -12.9% [at 30 µM], COc1ccc(S(=O)(=O)Nc2ccc3c(c2)C(=O)N([C@@H](C)CO)C[C@@H](C)[C@H](CN(C)C(=O)Nc2cccc4ccccc24)OCCCC[C@H](C)O3)cc1 -13.7%, CC(C)NC(=O)Nc1ccc2c(c1)C(=O)N([C@H](C)CO)C[C@@H](C)[C@H](CN(C)S(C)(=O)=O)OCCCC[C@H](C)O2 0.859%, COc1ccc(S(=O)(=O)Nc2ccc3c(c2)C(=O)N([C@@H](C)CO)C[C@H](C)[C@@H](CN(C)C(=O)Nc2cccc4ccccc24)OCCCC[C@H](C)O3)cc1 -15.9%, Cc1ccc(S(=O)(=O)Nc2ccc3c(c2)C(=O)N([C@H](C)CO)C[C@@H](C)[C@H](CN(C)S(=O)(=O)c2cccs2)OCCCC[C@@H](C)O3)cc1 -19%, COc1ccc(S(=O)(=O)Nc2ccc3c(c2)C(=O)N([C@H](C)CO)C[C@H](C)[C@H](CN(C)S(=O)(=O)c2ccc(F)cc2)OCCCC[C@@H](C)O3)cc1 -15.2%
